From PubChem BioAssay (NCATS)
Inconclusive results are not listed. Activity calls are given as the source filed them. Calls come from the whole dose curve; as a rule, active = well fitted curve in the direction sought with a large enough effect; inconclusive = small, poorly fitted or top-dose-only effect, or another doubt; inactive = no such curve, though single readings can be large; an effect the other way counts as inactive or inconclusive.

Tests used:
3D7 = assay: qHTS profiling for inhibitors of Plasmodium falciparum proliferation (AID 504749);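 note: 0% = DMSO vehicle and full inhibition = artemisinin control; nearly all actives have a fitted effect of over 60% in size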; conditions: P. falciparum in erythrocytes, SYBR Green DNA, 72 h; series mostly up to 28.7 µM
In short: (§1)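 Readout was DNA-dye fluorescence from lysed cultures, ex 485/em 535 nm. Parasitized red cells had grown 72 h with compound; data scaled between 0.29 uM artemisinin and DMSO wells and corrected using vehicle-only plates.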

C2A = assay: as above; conditions: P. falciparum in erythrocytes, SYBR Green DNA, 72 h; series mostly up to 28.7 µM
In short: as §1

CP191 = assay: as above; conditions: P. falciparum in erythrocytes, SYBR Green DNA, 72 h; series mostly up to 28.7 µM
In short: as §1

CP201 = assay: as above; conditions: P. falciparum in erythrocytes, SYBR Green DNA, 72 h; series mostly up to 28.7 µM
In short: as §1

CP215 = assay: as above; conditions: P. falciparum in erythrocytes, SYBR Green DNA, 72 h; series mostly up to 28.7 µM
In short: as §1

CP238 = assay: as above; conditions: P. falciparum in erythrocytes, SYBR Green DNA, 72 h; series mostly up to 28.7 µM
In short: as §1

CP262 = assay: as above; conditions: P. falciparum in erythrocytes, SYBR Green DNA, 72 h; series mostly up to 28.7 µM
In short: as §1

CP265 = assay: as above; conditions: P. falciparum in erythrocytes, SYBR Green DNA, 72 h; series mostly up to 12.8 µM
In short: as §1

CP266 = assay: as above; conditions: P. falciparum in erythrocytes, SYBR Green DNA, 72 h; series mostly up to 12.8 µM
In short: as §1

CP286 = assay: as above; conditions: P. falciparum in erythrocytes, SYBR Green DNA, 72 h; series mostly up to 28.7 µM
In short: as §1

CP305 = assay: as above; conditions: P. falciparum in erythrocytes, SYBR Green DNA, 72 h; series mostly up to 28.7 µM
In short: as §1

CP325 = assay: as above; conditions: P. falciparum in erythrocytes, SYBR Green DNA, 72 h; series mostly up to 28.7 µM
In short: as §1

CP329 = assay: as above; conditions: P. falciparum in erythrocytes, SYBR Green DNA, 72 h; series mostly up to 28.7 µM
In short: as §1

DIV14 = assay: as above; conditions: P. falciparum in erythrocytes, SYBR Green DNA, 72 h; series mostly up to 28.7 µM
In short: as §1

DIV30 = assay: as above; conditions: P. falciparum in erythrocytes, SYBR Green DNA, 72 h; series mostly up to 28.7 µM
In short: as §1

HB3 = assay: as above; conditions: P. falciparum in erythrocytes, SYBR Green DNA, 72 h; series mostly up to 28.7 µM
In short: as §1

P93_24 = assay: as above; conditions: P. falciparum in erythrocytes, SYBR Green DNA, 72 h; series mostly up to 28.7 µM
In short: as §1

PAD = assay: as above; conditions: P. falciparum in erythrocytes, SYBR Green DNA, 72 h; series mostly up to 28.7 µM
In short: as §1

PC26 = assay: as above; conditions: P. falciparum in erythrocytes, SYBR Green DNA, 72 h; series mostly up to 28.7 µM
In short: as §1

[1] = qHTS assay for cell viability of HEK293 cells (AID 743288); conditions: ATP luminescence (CellTiter-Glo), 18 h; max response: hits give low values; note: % is set by controls: 0 for no effect and ±100 for the full control effect; nearly all actives have a fitted effect of over 50% in size
In short: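 Luminescent ATP quantitation served as the viability read-out. Cells (parental HEK293, 2,000/well) received compounds after at least 5 h at 37 C and were exposed for 18 h before a 30 min room-temperature reagent step.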

NCC[C@H](O)C(=O)N[C@H]1C[C@@H](N)[C@@H](O[C@H]2O[C@@H](CN)[C@@H](O)[C@@H](O)[C@@H]2N)[C@@H](O[C@H]2O[C@@H](CO)[C@@H](O)[C@@H]2O)[C@@H]1O
inactive: Potency (3D7) | Potency (C2A) | Potency (CP191) | Potency (CP201) | Potency (CP215) | Potency (CP238) | Potency (CP262) | Potency (CP265) | Potency (CP266) | Potency (CP286) | Potency (CP305) | Potency (CP325) | Potency (CP329) | Potency (DIV14) | Potency (DIV30) | Potency (HB3) | Potency (P93_24) | Potency (PAD) | Potency (PC26)

CN[C@@H](C)[C@H]1CC[C@@H](N)[C@@H](O[C@@H]2[C@@H](O)[C@@H](O[C@H]3OC[C@@](C)(O)[C@@H](NC)[C@@H]3O)[C@H](N)C[C@@H]2N)O1 (tested in a mixture with another compound)
inactive: Potency (3D7) | Potency (C2A) | Potency (CP191) | Potency (CP201) | Potency (CP238) | Potency (CP262) | Potency (CP265) | Potency (CP266) | Potency (CP286) | Potency (CP305) | Potency (CP325) | Potency (CP329) | Potency (DIV14) | Potency (DIV30) | Potency (HB3) | Potency (P93_24) | Potency (PAD) | Potency (PC26)

C[C@@H]1O[C@H](O[C@@H]2C=C3CC[C@H]4[C@@H](CC[C@]5(C)[C@@H](c6ccc(=O)oc6)CC[C@]45O)[C@@]3(C)CC2)[C@@H](O)[C@H](O)[C@@H]1O
inactive: Potency (3D7) | Potency (C2A) | Potency (CP191) | Potency (CP201) | Potency (CP215) | Potency (CP238) | Potency (CP265) | Potency (CP266) | Potency (CP286) | Potency (CP305) | Potency (CP325) | Potency (CP329) | Potency (DIV14) | Potency (DIV30) | Potency (HB3) | Potency (P93_24) | Potency (PAD)

CC(C)N(CC[C@@](C(N)=O)(c1ccccc1)c1ccccn1)C(C)C
inactive: Potency (3D7) | Potency (C2A) | Potency (CP191) | Potency (CP201) | Potency (CP215) | Potency (CP238) | Potency (CP262) | Potency (CP265) | Potency (CP266) | Potency (CP286) | Potency (CP305) | Potency (CP325) | Potency (CP329) | Potency (DIV14) | Potency (DIV30) | Potency (HB3) | Potency (P93_24) | Potency (PAD) | Potency (PC26)

COc1cc(N)c(Cl)cc1C(=O)N[C@@H]1CN2CCC1CC2
inactive: Potency (3D7) | Potency (C2A) | Potency (CP191) | Potency (CP201) | Potency (CP215) | Potency (CP238) | Potency (CP262) | Potency (CP265) | Potency (CP266) | Potency (CP286) | Potency (CP305) | Potency (CP325) | Potency (CP329) | Potency (DIV14) | Potency (DIV30) | Potency (HB3) | Potency (P93_24) | Potency (PAD) | Potency (PC26)

CCN[C@]1(c2cccs2)CCCCC1=O
inactive: Potency (3D7) | Potency (C2A) | Potency (CP191) | Potency (CP201) | Potency (CP215) | Potency (CP238) | Potency (CP262) | Potency (CP265) | Potency (CP266) | Potency (CP286) | Potency (CP305) | Potency (CP325) | Potency (CP329) | Potency (DIV14) | Potency (DIV30) | Potency (HB3) | Potency (P93_24) | Potency (PAD) | Potency (PC26)

CN(C)[C@@H]1C(=O)C(C(N)=O)=C(O)[C@]2(O)C(=O)C3=C(O)c4c(O)ccc(Cl)c4[C@](C)(O)[C@H]3C[C@@H]12
inactive: Potency (3D7) | Potency (C2A) | Potency (CP201) | Potency (CP215) | Potency (CP238) | Potency (CP262) | Potency (CP265) | Potency (CP266) | Potency (CP286) | Potency (CP305) | Potency (CP325) | Potency (CP329) | Potency (DIV14) | Potency (DIV30) | Potency (HB3) | Potency (P93_24) | Potency (PAD) | Potency (PC26)

CNC(=O)N(C)c1nnc(C(C)(C)C)s1
inactive: max response [1] -3.03%

N[C@H]1C[C@H]1c1ccccc1
inactive: Potency (3D7) | Potency (C2A) | Potency (CP191) | Potency (CP201) | Potency (CP215) | Potency (CP238) | Potency (CP262) | Potency (CP265) | Potency (CP266) | Potency (CP286) | Potency (CP305) | Potency (CP325) | Potency (CP329) | Potency (DIV14) | Potency (DIV30) | Potency (HB3) | Potency (P93_24) | Potency (PAD) | Potency (PC26)
